This experiment concerns Pectobacterium parmentieri SCC3193. In words: DuctApe activity index (growth/respiration on compound as sole nutrient source, blank-subtracted) (activity index (0-3)); higher = stronger utilization of the compound, active = 3 or more. Conditions: nutrient role (plate category): carbon. The protocol: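 Biolog Phenotype Microarray plates PM1, PM2A (carbon), PM3 (nitrogen) and PM4 (phosphorus/sulfur) inoculated with P. parmentieri SCC3193 in M9-C minimal salts medium with Biolog dye A, and read in the OmniLog for 46 h. Each well was tested in triplicate and the experiment was run twice. DuctApe computed a blank-subtracted activity index (AV, 0-3) from the mean curves; growth is positive at AV >= 3 and negative at AV <= 2.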
Turning to `O=P(O)(O)OC[C@H]1OC(O)(CO)[C@@H](O)[C@@H]1O` (stereo partly drawn) [D-Fructose-6-Phosphate], the DuctApe activity index was 3 (active). To `O=C(O)CCC(=O)C(=O)O` [a-Ketoglutaric acid] belongs 0 (inactive); to `O=C(O)C(=O)O` [Oxalic acid], 0 (inactive). To `OC[C@@]12OC[C@@H](O1)[C@@H](O)[C@@H](O)[C@@H]2O` [Sedoheptulosan] belongs 0 (inactive); to `O=C(O)[C@H]1OC(O)[C@H](O)[C@@H](O)[C@H]1O` (stereo partly drawn) [D-Galacturonic acid], 3 (active); to `O=C(O)c1ccc(O)cc1` [4-Hydroxybenzoic acid], 0 (inactive). To `OC[C@@H](O)[C@H](O)[C@@H](O)CO` [Xylitol] belongs 0 (inactive); to `NC(=O)CCC(=O)O` [Succinamic acid], 3 (active); to `O=C(CO)[C@@H](O[C@H]1O[C@H](CO)[C@@H](O)[C@H](O)[C@H]1O)[C@H](O)[C@H](O)CO` [Turanose], 0 (inactive). Take `CCCCCCCCCC(=O)O` [Capric acid]: the DuctApe activity index is 0 (inactive). As to `O=C(O)[C@H](O)[C@@H](O)[C@H](O)[C@H](O)CO` [D-Gluconic acid], the DuctApe activity index was 3 (active). To `OC[C@H]1OC(O)[C@@H](O)[C@@H](O)[C@@H]1O` (stereo partly drawn) [D-Mannose] belongs 3 (active).

With `O=C(O)CC(O)C(=O)O` (racemic) [DL-Malic acid], the DuctApe activity index is 3 (active). To `OCC1OC(O)(CO)C(O)C1O` [D-Fructose] belongs 3 (active); to `O=C1CC[C@@H](C(=O)O)O1` [a-Hydroxyglutaric acid-g-Lactone], 1 (inactive); to `OC[C@@H](O)[C@H](O)[C@H](O)[C@@H](O)CO` [Dulcitol], 0 (inactive). To `OC[C@H]1O[C@H](OC[C@H]2OC(O)[C@H](O)[C@@H](O)[C@@H]2O)[C@H](O)[C@@H](O)[C@H]1O` (stereo partly drawn) [D-Melibiose] belongs 3 (active). To `OC[C@@H](O)[C@@H](O)[C@H](O)[C@@H](O)CO` [D-Sorbitol] belongs 0 (inactive).

The values above are taken from the supplement of paper PMC6518042.
